Screening data from PubChem BioAssay.
This is a sample that favours compounds with a hit; in the whole collection about 19% have one here.
Pf growth 48h = inhibits P. falciparum growth in the first generation, 48 h. P. falciparum luciferase growth in erythrocytes, 48 h. Potency, µM (doses to about 28.7 µM), inactives show at the top dose activity change, negative = inhibition, hits mostly inhibitors. actives 5.9% (n = 310,000); also: potency is read from the fitted curve at half-maximal effect; % is scaled to controls: 0 for no effect and ±100 for the full control effect
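Erythrocytes infected with P. falciparum carrying an integrated firefly luciferase reporter (2% hematocrit, 0.1% parasitemia final) were exposed to compounds in RPMI 1640 with 0.5% Albumax at 37 C, 5% CO2. Growth inhibition was scored as reduced luminescence.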
Lassa entry inh = inhibitors of Lassa virus binding or cell entry; Potency, µM (top dose mostly 37.9 µM), for inactives: top-dose activity change, negative = inhibition, most hits filed as inhibitors; actives 1.2% (n = 300,000); Lassa virus pseudotype entry inhibition, cell reporter; AID 540256; calls by dose curve; tested in HEK293 cells; also: potency is read from the fitted curve at half-maximal effect; % is scaled to controls: 0 for no effect and ±100 for the full control effect; nearly all actives have a fitted effect of over 50% in size
MARV entry inh = blocks Marburg virus binding to or entry into cells | Potency, µM (top dose mostly 37.8 µM), for the others: at the top dose activity change, negative = inhibition, actives largely listed as inhibitors | Marburg virus pseudotyped entry inhibition, cell reporter | AID 540276 | actives 1.8% (n = 300,000); calls by dose curve; tested in HEK293 cells; also: potency is read from the fitted curve at half-maximal effect; % is scaled to controls: 0 for no effect and ±100 for the full control effect
Pf growth 96h = P. falciparum growth inhibition at 96 hour, primary screen for plastid delayed-death inhibitors | Potency, µM (titrated, usually from 28.7 µM), for the others: at the highest dose activity change, negative = inhibition, hits mostly inhibitors | actives 6.9% (n = 320,000) | P. falciparum luciferase reporter growth, 96 h; also: potency is read from the fitted curve at half-maximal effect; % is scaled to controls: 0 for no effect and ±100 for the full control effect
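Infected RBCs, 2% Hct / 0.05% parasitemia final; luciferase-reporter P. falciparum; cpd 96 h, 37 C, 5% CO2; luciferase detection reagent; luminescence.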
Shiga toxin inh = blocks Shiga toxin action in Vero cells; Vero cells, Shiga toxin protein synthesis inhibition reporter; inhibition, % at 38.7 µM; actives 9.2% (n = 290,000); in the data active = inhibition mostly above about 28%, no sharp cut-off; inactive = mostly below about 43%; also: 0% is about no effect
CHX counter = counter-screen for Shiga toxin inhibitors: cycloheximide protein synthesis inhibition | cell reporter, cycloheximide protein synthesis inhibition counterscreen | max response, % | actives 12% (n = 300,000) | AID 2314; in the data active = max response mostly above about 13%, no sharp cut-off; inactive = mostly below about 14%; also: read at 38.3 µM for the half of the compounds with a filed dose; 0% is about no effect
Numbers without * were called inactive; ? = inconclusive; . = not tested or not shown; [ ] = another dose, or the depositor's remark. Unless noted, calls follow the shape of the dose curve; as a rule, active = well fitted inhibition curve with a large enough effect; inconclusive = small, poorly fitted or top-dose-only effect, or another doubt; inactive = no such curve, though single readings can be large or run the other way.

SMILES	Pf growth 48h	Lassa entry inh	MARV entry inh	Pf growth 96h	Shiga toxin inh	CHX counter
COc1ccc2cnn(-c3ccc(OC(F)(F)Cl)cc3)c(=O)c2c1OC	33.4%	-13.1%[46.1 µM]	?	18.5%	-9.9	0.7
Cc1cccc(NC(=O)COc2coc(CN3CCc4ccccc4C3)cc2=O)c1	8.28µM*	?	-13.6%	?	.	.
c1cncc(CNc2nc(N3CCOCC3)nc(N3CCOCC3)n2)c1	.	8.8%	2.9%	?	-18.7	-1.8
O=C(OC1CCOC1=O)c1cncc(Br)c1 (configuration not stated)	9.4%	24.9%	6.3%	-12.7%	-6.8	-1.8
CSCCC(NC(=O)C1CCCC1)c1nnc2ccccn12 (configuration not stated)	11.4%	.	.	33.0%	-5.1	-4.8
O=C(Cc1ccccc1)c1ccccn1	.	5.3%	-3.7%	.	.	.
CCN(CC)CCNC(=O)CNC(=O)c1nn(-c2ccc(OC)cc2OC)c(=O)c2ccccc12	.	.	.	?	-6.2	-3.1
O=C1C2C(C(=O)N1/N=C/c1ccc([N+](=O)[O-])o1)C1C=CC2C12CC2 (configuration not stated)	?	?	?	?	4.5	-1.3
O=C(Cc1nc(=O)c2ccccc2s1)Nc1ccccc1	193.9%	?	?	102.5%	67.4*	59.2*
CCOC(=O)C1CCN(C2CCN(C(=O)c3oc4c(F)cccc4c3C)CC2)CC1	8.28µM*	1.4%	-9.6%	?	-2.3	-0.7
c1ccc2c(-c3nc(C4CCCCC4)no3)cc(-c3ccncc3)nc2c1	2.62µM*	-16.5%	?	?	12.2	-1.1
CNC(=O)c1cc2cccc(OC)c2oc1=O	-2.8%	-20.0%	-24.4%	-2.0%	-5.4	-0.3
CSC1CCCCC1(O)CSc1nc2c(cc1C#N)CCCC2 (configuration not stated)	9.28µM*	-19.4%	-2.8%	54.6%	8.8	10.3
CCCCCCc1ccc(N2C[C@H](Cc3ccccc3)[C@@H](CC(=O)Nc3ccccc3)C2=O)cc1	?	.	.	?	44.2*	16.9*
COc1ccc(C(=O)CNc2cccc(F)c2)cc1	46.4%	?	24.5%[46.1 µM]	4.1%	87.3*	49.8*
N=c1c2c(n(Cc3ccc(Br)cc3)c3c1CCC3)CCCC2	0.0928µM*	?	?	0.0329µM*	-1.2	-5.5
COCCCNc1oc(-c2ccccc2OC)nc1C#N	-23.8%	32.9%[14.3 µM]	-11.1%	162.0%	53.2	4.3
C/C(=N\NC(=O)c1ccc(OC2CCCC2)cc1)c1ccc(O)cc1	?	?	-8.9%	13.1µM*	2.3	13.8
C/C(=N\NC(=O)c1nn(C)cc1Br)c1cccc(NC(=O)c2ccncc2)c1	15.6%	-4.2%	2.4%	?	83.6*	50.4*
O=C(C1=NOC(CNc2ncc(C(F)(F)F)cc2Cl)C1)N1CCOCC1 (configuration not stated)	35.6%	-7.4%[46.1 µM]	?	5.6%	-8.3	11.8
Cc1ccc(-n2ncc3c(NCCCOC(C)C)ncnc32)c(C)c1	?	?	-3.6%	?	74.7	-2.5
CCOC(=O)c1nnc(-c2ccc(C)cc2)nc1N1CCSCC1	-5.9%	24.8%	-23.5%[46.1 µM]	-9.1%	39.0	14.9
CCN1C(=O)c2ccccc2Sc2ccc(C(=O)NCCCN3CCCCC3)cc21	-17.0%	.	.	10.4µM*	-9.0	-6.8
COc1cccc(NC(=O)NCc2ccccn2)c1	22.8%	.	.	2.08µM*	30.2*	16.6*
O=C(N/N=C/C=C/c1ccccc1)c1ccncc1	28.0%	?	-17.9%	18.3%	-19.8	0.3
SMILES	Pf growth 48h	Lassa entry inh	MARV entry inh	Pf growth 96h	Shiga toxin inh	CHX counter
CCn1cc(S(=O)(=O)NCc2ccc3c(c2)OCO3)cn1	21.7%	0.6%[46.1 µM]	0.7%[46.1 µM]	11.7µM*	-8.8	-1.4
Cn1c(=O)oc2cc(S(=O)(=O)Nc3ccc4c(c3)OCO4)ccc21	?	-2.8%	7.4%	.	24.8	13.8*
CCCCOC(=O)C(C)Nc1n[nH]c(=O)[nH]c1=O (configuration not stated)	-0.7%	1.6%	?	18.7%	-9.1	-1.9
COc1ccc(/C=N\NC(=O)c2cccc(F)c2)cc1COc1ccccc1	.	-15.6%	?	.	.	.
Cc1ccc(Nc2nc(N)nc(COC(=O)c3ccc(Br)o3)n2)cc1	25.7%	-2.2%	?	62.4%	.	.
CC(=O)n1cc([C@H]2C=C(C(=O)Nc3ccccc3)O[C@@H](OCCCCO)C2)c2ccccc21	9.28µM*	.	.	?	2.4	14.7
O=C(Nc1ccccc1)Nc1nnc(-c2cccs2)s1	118.1%	?	?	41.5%	24.7	29.0*
O=C(Cn1cnc2ccccc2c1=O)c1ccc(Cl)cc1	83.9%	.	.	77.0%	120.3*	44.2*
CC(C)c1ccc(-c2c(C#N)c(N)nc(SCC(=O)N3CCCCC3)c2C#N)cc1	.	-33.7%	?	?	-26.2	-0.3
COc1cccc(CNc2ccc(Br)cn2)c1O	-64.9%	?	?	173.0%	71.7*	43.4*
CCCN(CC(=O)Nc1ccccc1C)C(=O)/C=C/c1ccc(S(=O)(=O)N2CCCCCC2)cc1	13.1µM*	-24.4%	11.2µM*	?	.	.
CN1CCN(/N=C/c2c(O)n(Cc3ccc(F)cc3)c(=O)[nH]c2=O)CC1	-11.7%	.	.	0.0%	15.6	8.8
COc1cccc(-c2noc(CCC(=O)Nc3cccnc3)n2)c1	68.6%	13.1%	5.9%	.	76.8	24.6*
COc1ccc(CCNc2ncnc3cc(OC)c(OC)cc23)cc1OC	13.1µM*	?	?	-15.9%	-13.1	-1.7
Cc1ccc(-n2c([C@@H]3C[C@H]3c3ccccc3)n[nH]c2=S)cc1	7.4%	-6.3%	9.9%	1.9%	21.9	7.5
CCCC(NC(=S)NCC1CCCO1)C12CC3CC(CC(C3)C1)C2 (configuration not stated)	2.62µM*	.	.	-1.2%	-7.6	-2.4
CC(C)Oc1ccc(C(CCNCc2ccc(O)cc2)c2ccccc2)cc1 (configuration not stated)	1.17µM*	.	.	1.17µM*	-9.2	-4.8
NNC(=O)c1ccc(Cn2cccn2)o1	21.3%	6.7%	28.3%[46.1 µM]	-6.2%	51.9*	19.6
O=C(CP(=O)(c1ccccc1)c1ccccc1)Nc1nc2ccccc2s1	15.4%	-6.2%	-4.7%	?	1.9	1.9
CC(NC(=S)NC1CCCCC1)c1ccc(C(C)(C)C)cc1 (configuration not stated)	5.86µM*	?	?	-6.6%	1.3	5.4
Cc1ccccc1NC(=O)c1ccccc1O	?	23.1%[14.3 µM]	17.0%	0.5%	20.3	24.4*
